In the library only some 9.6% were active in any assay of this set; here they are far more common.
USP17 inh: inhibitors of human USP17 deubiquitinase. purified USP17, Ub-rhodamine cleavage fluorescence, 3 h. inhibition, % at 50 µM. 6.5% of 47,000 active
Target sequence (A8MUK1 whole entry, looked up): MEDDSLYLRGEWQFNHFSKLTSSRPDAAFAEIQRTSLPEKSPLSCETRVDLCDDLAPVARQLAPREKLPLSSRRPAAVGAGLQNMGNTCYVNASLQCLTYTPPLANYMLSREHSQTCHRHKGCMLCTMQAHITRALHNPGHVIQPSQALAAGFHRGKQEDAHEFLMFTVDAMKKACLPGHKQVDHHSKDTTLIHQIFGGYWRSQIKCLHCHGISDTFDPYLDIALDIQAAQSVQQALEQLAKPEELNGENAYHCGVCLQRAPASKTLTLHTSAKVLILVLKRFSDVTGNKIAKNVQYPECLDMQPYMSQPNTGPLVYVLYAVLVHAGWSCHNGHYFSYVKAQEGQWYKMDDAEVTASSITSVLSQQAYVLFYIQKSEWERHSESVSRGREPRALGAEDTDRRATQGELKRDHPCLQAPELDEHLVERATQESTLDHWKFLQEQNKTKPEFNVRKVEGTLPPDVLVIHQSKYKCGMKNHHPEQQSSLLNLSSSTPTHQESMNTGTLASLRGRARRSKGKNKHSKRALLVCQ
USP30 block: inhibitors of human USP30 deubiquitinase. purified USP30, Ub-rhodamine cleavage fluorescence. inhibition, % at 25 µM. 5.3% of 47,000 active
Numbers without * were called inactive; · = not tested or not shown. Cut-off read from the data, not from the text of the source: active = inhibition above about 30%; inactive = the rest.

SMILES	USP17 inh	USP30 block
Cc1cccc(C(=O)N2CCc3cc(-c4nc(NC(=O)CN5CCCC5)sc4C)ccc32)c1	45.1*	-15.3
Cc1cc(N2CCCC2)n2nc(CN3CCC4(CC3)OCCO4)nc2n1	-0.1	-3.4
CC1(c2cc3ccccc3o2)NC(=O)N(CC(=O)c2ccc(N3CCCC3=O)cc2)C1=O (stereo not drawn)	-5.8	-123.7
Cc1ccccc1CNC(=O)c1c(O)c2cnn(Cc3ccccc3)c2[nH]c1=O	-20.8	-76.1
CN1C(=O)C(C)(C)c2cc(S(=O)(=O)NCC3CCC(C(=O)N4CCc5ccccc54)CC3)ccc21 (stereo not drawn)	-3.8	-0.4
CC1(C)Cc2nc(-c3ccccc3)nc(SCCc3ccccc3)c2CO1	10.0	3.8
O=C(NCC(=O)N1CCN(c2ccccc2)CC1)c1ccccc1	-32.8	-84.4
Cc1ccc2c(c1)N(C)C(=O)c1cc(NC(=O)c3ccc(F)cc3)ccc1O2	23.3	88.9*
COc1ccc(-c2cnc3nc(NCCO)nc(N)c3n2)cc1	-45.9	-154.0
COC1=C(C)C(C)(O)c2[nH]c3ccccc3c2C1=O (stereo not drawn)	41.6*	-3.6
CCCC(C)NC(=O)c1ccccc1-c1ccc(C(F)(F)F)cc1 (stereo not drawn)	16.2	7.7
Cc1ccc(-c2nnc(SCc3noc(CCC(=O)Nc4ccccc4)n3)o2)cc1	21.2	40.0*
COCCOCc1nc2n(n1)C(CC(=O)Nc1cccc3ccccc13)C(=O)N2 (stereo not drawn)	5.6	-34.4
C[C@H](NC(=O)[C@@H]1Cc2c([nH]c3ccccc23)C2c3ccccc3C(=O)N21)C(=O)NCc1ccc2c(c1)OCO2 (stereo partly drawn)	34.4*	-48.9
O=C(O)CC1(CC(=O)NCc2ccc(F)cc2)CCCCC1	11.0	21.2
CNc1nc(C2CCCN2S(=O)(=O)c2ccc(C)c(C)c2)nc2c1CCN(C(C)=O)C2 (stereo not drawn)	-9.5	-9.2
Cc1cnc(N2CCc3cc(C(=O)NC(C)C)c(N(C)C)nc3CC2)nc1	-9.0	12.2
COc1cccc(OC)c1C(=O)Nc1cccc(N2CCCCC2=O)c1	-0.8	-6.3
CN1CCN(c2ccc(-c3nc(-c4ccc(F)cc4)no3)nn2)CC1	5.6	11.1
O=C(CCCn1c(=O)[nH]c2ccc(Br)cc2c1=O)N1CCc2ccccc2C1	8.7	30.5*
COc1ccc(C(=O)Nc2ccc(-c3nc4ncccc4o3)cc2)cc1Br	32.4*	26.1
COCc1cc(=O)n(Cc2ccccc2)c(N2CCCC2)n1	·	-1.8
Cc1cc(=O)n(CC(=O)Nc2ccccc2)c(Nc2ccc(C)c(C)c2)n1	0.7	8.2
COc1ccccc1N(C)S(=O)(=O)c1ccc(C(=O)NCCc2ccc(F)cc2)cc1	-2.6	3.8
C/C(=C\C(=O)O)CC/C=C(\C)CCC(=O)O	-4.2	13.3
SMILES	USP17 inh	USP30 block
Cc1ccc2c(=O)c(C(=O)N3CCOCC3)cn(CC(N)=O)c2n1	-9.4	-21.6
CCc1nnc(CN2CCC(C3CCCCCN3C(=O)Nc3ccccc3)CC2)o1 (stereo not drawn)	-0.8	0.0
Cc1nc2c3ccccc3nc(NCc3ccc4c(c3)OCO4)n2n1	53.7*	13.6
COc1ccc(N2CCn3c(SCC(=O)Nc4cccc(C(F)(F)F)c4)nnc32)cc1	-6.6	6.0
N#Cc1ccccc1-c1ccccc1C(=O)NC1CCCCC1	-8.6	-4.6
COc1ccccc1NC(=O)c1cc2c(C)nn(Cc3ccccc3)c2s1	69.9*	0.2
O=C(Nc1cccc(Cl)c1Cl)N1CCCN(Cc2ccc(F)cc2)CC1	0.1	15.1
CS(=O)(=O)N1CCC(C(=O)Nc2ccccc2F)Oc2ccccc21 (stereo not drawn)	-0.3	6.7
O=C(Oc1ccccc1Br)c1ccc(Cl)c(S(=O)(=O)N2CCOCC2)c1	5.2	21.4
COc1ccccc1-n1cc(C(=O)c2cc(F)ccc2O)cc(C(C)=O)c1=O	-30.3	-276.0
O=C(c1cnco1)N1CCCCC1c1ncc(Cc2ccc(F)cc2)o1 (stereo not drawn)	-6.3	-0.4
Cn1c(O)c(C2c3cc(Cl)cc(Cl)c3Oc3c2c(=O)n(C)c(=O)n3C)c(=O)n(C)c1=O (stereo not drawn)	-57.4	-59.1
O=S(=O)(c1cccc(F)c1)N1CCc2nc3ccccc3n2CC1	90.7*	25.8
Cc1ccc(NC(=O)C2=NOC3(CCNC3)C2)cc1 (stereo not drawn)	3.4	23.1
Cc1cn2c3c(=O)n(C)c(=O)n(C)c3nc2n1Cc1cccc2ccccc12	7.4	48.5*
Cc1cc(C)c2c(NC(=O)c3cccc4ccccc34)nn(C)c2n1	49.5*	16.8
CC(=O)c1ccc(N2CCN(S(=O)(=O)c3cc4c(cc3C)NC(=O)CO4)CC2)cc1	15.1	-21.3
O=C(Nc1ccccc1)C1CCCN(C(=O)c2cc3ccccc3[nH]2)C1 (stereo not drawn)	59.9*	33.4*
CCOc1ccc(CCN2C(=O)CCC2(C)C(=O)NCc2ccccc2)cc1 (stereo not drawn)	-2.9	-0.1
O=C(c1ncn2c1CNS(=O)(=O)c1ccccc1-2)N1CCCC1	-11.3	-14.8
Cc1cc(=O)n(CC(=O)Nc2ccc(C)c(C)c2)c(N2CCCC2)n1	9.6	34.6*
CCNc1cc(N2CCCC(CCC(=O)N(C)Cc3ccccc3)C2)ncn1 (stereo not drawn)	-21.7	-5.8
O=C(CCc1ccccc1)N1CCN(c2nc3c(F)cc(F)cc3s2)CC1	16.1	35.2*
Cc1ccc(C(=O)N2CCN(c3nc4ccccc4n(C)c3=O)CC2)cc1	-1.9	·
COc1cc(OC)c2c(C)c(CC(=O)NCCc3c[nH]c4ccccc34)c(=O)oc2c1	33.3*	-1.3
SMILES	USP17 inh	USP30 block
Cn1cc(C(=O)Nc2cc(F)ccc2F)c2[nH]c(=O)n(Cc3ccccc3)c(=O)c21	-15.3	-81.6
COC(=O)CC1CC2=C(C(=O)c3c(O)cccc3C2=O)C(C)O1 (stereo not drawn)	42.0*	-98.8
CC(=O)c1cccc(S(=O)(=O)Nc2ccc3cn[nH]c3c2)c1	-30.5	-22.0
Cc1ccc(NC(=O)COc2cccc3c(=O)n(C)ccc23)c(C)c1	10.1	-38.9
COc1ccc(-c2ccnc(SCc3cccc([N+](=O)[O-])c3)n2)cc1	1.2	10.0
O=C(CCc1ccccc1)N(Cc1cccnc1)c1nc2cc3c(cc2s1)OCO3	9.8	8.1
CNc1nc2c(c(=O)n1Cc1ccccc1)CCN(C(=O)C1CCCCC1)C2	-1.9	25.1
COc1ccc(CCN(C)c2ncnc3c2[nH]c2ccccc23)cc1OC	0.0	-16.7
Cc1cc(=O)n(CC(=O)Nc2ccc(F)cc2C)c(N2CCCCC2)n1	8.0	20.9
O=C(NC1CCCC1)c1csc(C(=O)NC2CCCC2)n1	11.0	20.9
Cc1noc2c1C(c1ccc(O)cc1)C1=C(CC(c3ccc(O)cc3)CC1=O)N2 (stereo not drawn)	-3.0	-20.1
Cc1cc(C)n2nc(NCc3cccc(Cl)c3)nc2n1	0.2	9.7
C[C@H](NC(=O)Cc1ccccc1F)c1nc2cc(-c3ccc(F)cc3)ncn2n1	24.7	34.8*
COc1ccccc1CNCC(O)(c1ccccc1)c1ccc(F)cc1 (stereo not drawn)	7.7	35.9*
COc1ccc(/C=C/C(=O)Nc2cccc(S(=O)(=O)Nc3ccccc3Cl)c2)c(OC)c1	7.3	68.6*
Cc1cc(NCC(=O)Nc2ccc(F)cc2)n2nc(-c3cccnc3)nc2n1	-3.3	-91.7
Cn1c(NCc2ccc3c(c2)OCO3)nc(=O)n(-c2ccccc2)c1=O	9.3	16.0

Screens (PubChem BioAssay)
